Screening results deposited in PubChem by National Center for Advancing Translational Sciences (NCATS).
TrxR1 inh – inhibitors of rat thioredoxin reductase 1; recombinant rTrxR1, NADPH fluorescence consumption, selenite substrate; 390,000 tested, 1% active; Potency, µM (doses to about 114 µM), for the others: top-dose activity change, negative = inhibition, most hits filed as inhibitors; O89049; AID 588453; further: on the % scale 0 is the no-effect control and ±100 the full control effect; nearly all actives have a fitted effect of over 65% in size
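Rat TrxR1 (90 nM in the dispensed reagent) was pre-reduced with 400 uM NADPH for 5 min at room temperature, then incubated with compound for 15 min. After 400 uM selenite was added, NADPH fluorescence (Ex 340/Em 450 nm) was followed for 8 min.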
Nrf2 block – blocks Nrf2 signaling. Potency, µM (series often up to 46 µM), inactives show at the top dose activity change, negative = inhibition, most hits filed as inhibitors. AID 504444. A549 ARE-Fluc reporter, luciferase luminescence, 18-24 h. 360,000 tested, 2.1% active; further: on the % scale 0 is the no-effect control and ±100 the full control effect; nearly all actives have a fitted effect of over 60% in size
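Reporter: ARE-Fluc in A549. Exposure: 18-24 h, 37 °C, 5% CO2, 5% FBS OPTI-MEM. Readouts: fluorescent cytotoxicity (CellTiter-Fluor), then luminescent Nrf2 signal after BugLite.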
Mito fusion act – blocks mitochondrial division or promotes mitochondrial fusion; Potency, µM (series often up to 46.1 µM), inactives show top-dose growth rescue (activation), hits mostly activators; 320,000 tested, 0.23% active; S. cerevisiae fusion-defective mutant growth rescue, CellTiterGlo 48 h; further: % of control where 0% means no effect; nearly all actives have a fitted effect of over 45% in size
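Yeast fusion mutant, YPEG (non-fermentable carbon), compound, 48 h at 37C non-permissive; CellTiterGlo added, 10 min RT, luminescence read. Rescued growth = division inhibition.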
TrxR1 substrate – is turned over as a substrate by rat TrxR1; O89049; purified TrxR1 substrate turnover, NADPH consumption readout; Potency, µM (doses to about 114 µM), for the others: at the highest dose activity change, negative = substrate turnover; 390,000 tested, 0.01% active; further: on the % scale 0 is the no-effect control and ±100 the full control effect; nearly all actives have a fitted effect of over 50% in size
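Rat TrxR1, dispensed at 90 nM, was prereduced with 400 uM NADPH (final) for 5 min at ~22 deg C, then incubated with compound 15 min before 400 uM selenite. A first-read NADPH fluorescence drop versus no-compound background flagged substrates.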
A549 tox – A549 cytotoxicity, counter-screen for Nrf2 inhibitors. A549 ARE-Fluc cells, CellTiter-Fluor viability, 18-24 h. Potency, µM (top dose mostly 46 µM), without a hit: at the top dose activity change, negative = cytotoxicity, hits mostly inhibitors. 390,000 tested, 0.16% active. AID 504648; further: on the % scale 0 is the no-effect control and ±100 the full control effect
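A549 ARE-Fluc cells in 5% FBS OPTI-MEM, 5000 cells/well, rested 2 h then exposed to compounds in concentration-response for 18-24 h at 37 °C. Viability by CellTiter-Fluor fluorescence (Ex 405/Em 525) after 30 min; luciferase luminescence (BugLite, 15 min, RT) read afterwards.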
IDH1 R132H inh – inhibitors of human mutant IDH1 R132H; Potency, µM (doses to about 76.6 µM), for inactives: at the top dose activity change, negative = inhibition, hits mostly inhibitors; IDH1-R132H enzyme, NADPH consumption, diaphorase/resazurin fluorescence; O75874; 390,000 tested, 0.093% active; further: on the % scale 0 is the no-effect control and ±100 the full control effect; nearly all actives have a fitted effect of over 65% in size
Target sequence (O75874 whole entry R132H, stated change not applied): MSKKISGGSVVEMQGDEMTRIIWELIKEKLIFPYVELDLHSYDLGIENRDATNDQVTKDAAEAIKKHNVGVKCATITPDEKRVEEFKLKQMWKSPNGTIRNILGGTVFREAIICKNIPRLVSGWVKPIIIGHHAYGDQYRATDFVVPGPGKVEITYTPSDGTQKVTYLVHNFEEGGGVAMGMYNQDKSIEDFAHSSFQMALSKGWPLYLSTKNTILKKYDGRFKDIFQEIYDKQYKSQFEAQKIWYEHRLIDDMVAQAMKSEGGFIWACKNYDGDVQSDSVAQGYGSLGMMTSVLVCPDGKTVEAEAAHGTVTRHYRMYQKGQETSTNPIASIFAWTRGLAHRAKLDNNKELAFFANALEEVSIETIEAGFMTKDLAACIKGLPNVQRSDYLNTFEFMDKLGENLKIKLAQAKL
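IDH1-R132H (0.5 ug/mL dispensed) in pH 7.5 Tris buffer was preincubated 30 min with compound, then given a substrate mix of 0.016 mM NADPH and 2 mM alpha-KG for 80 min at room temperature; remaining NADPH was read by diaphorase/resazurin fluorescence.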
* marks the source's active call; other numbers are inactive results; u = inconclusive; x = no result given; [ ] = dose if it differs, or a comment. Only some compounds are listed: those with a hit (about 3.1% of all), similar ones and a draw of the others. The call rests on the fitted dose curve; in most records, active means well fitted curve in the direction sought with a large enough effect; inconclusive means small, poorly fitted or top-dose-only effect, or another doubt; inactive means no such curve, though single readings can be large; an effect the other way counts as inactive or inconclusive. Potency means the concentration at half of the fitted maximal effect.

SMILES | TrxR1 inh | Nrf2 block | Mito fusion act | TrxR1 substrate | A549 tox | IDH1 R132H inh
Cn1nc(C(F)(F)F)c(C#N)c1N1CCN(c2ccc(F)cc2)CC1 | 5% | 12µM* | -1% | -5% | -3% | 5%
CN(Cc1ccccc1)C(=O)c1cccc(NC(=O)Cc2ccc(NC(=O)C3CCN(C(=O)CCc4ccccc4)CC3)cc2)c1 | 22% | 16µM* | x | 5% | -17% | -10%
CC(C)(C)c1cccc(Cn2nnc3ccccc32)c1O | 8% | -1% | 20µM* | -11% | 1% | 6%
O=C(CN1C(=O)c2ccccc2S1(=O)=O)c1ccc(Cl)cc1Cl | 15%[57.1 µM] | 12µM* | x | 6%[57.1 µM] | 6% | 4%
O=C1CC(Nc2ccc(N3CCOCC3)cc2)C(=O)N1Cc1ccccc1 (centres undefined) | u | 5% | 1% | 5% | 5% | 6%
CCN(CC)c1ccc(S(=O)(=O)Nc2cc(Cl)ccc2Cl)cc1NC(=S)NC(=O)C1CCCC1 | -15% | 18µM* | -6% | -17% | -16% | -7%
CCOC(=O)c1cnc2ccc(C)cc2c1Nc1ccc(N(CC)CC)cc1 | u | u | x | -15% | u | -1%
O=C1C2C3C=CC(CNS(=O)(=O)c4ccccc4[N+](=O)[O-])(O3)C2C(=O)N1c1ccccc1 (centres undefined) | 18µM* | -16% | -3% | 15%[57.1 µM] | 6% | -1%
C/C(=N\NC(=O)c1ccc(Cl)cc1)c1ccccn1 | -8% | 3.7µM* | -15% | -10% | u | -17%
CC(C)Cn1cnc2c(c(-c3ccccc3)c(-c3ccccc3)n2Cc2ccco2)c1=N | -25% | -20% | 12% | -2% | 23µM* | -5%
O=S(=O)(c1cccc(Br)c1)N1CCN(c2nc(-c3cccs3)nc3ccccc23)CC1 | 15% | -2% | x | -2% | 3% | x
Cn1c(CNC(=O)CSc2n[nH]c(-c3ccccc3)n2)nc2ccccc21 | 16%[57.1 µM] | x | x | 0%[57.1 µM] | u | -22%
O=C(C1=C[C@@H]2[C@H]3C(=O)N(c4cccc(Cl)c4)C(=O)[C@H]3[C@@H](C(=O)c3ccc(Cl)cc3)N2C=C1)c1ccccc1 | 50µM* | -14% | -2% | 0% | -7% | 0%
CC(=O)Nc1ccc(S(=O)(=O)NCCc2csc3nc(-c4cccc(C)c4)nn23)cc1 | 26%[57.1 µM] | x | x | 5%[57.1 µM] | -11% | 0%
CCC1CCCCN1CCCNC(=O)c1ccc2c(c1)sc1nc(-c3ccc(F)cc3)cn12 (centres undefined) | 7%[11.4 µM] | 19% | x | 7%[11.4 µM] | 8% | 11%
CC(=O)c1c(N2CCN(Cc3ccccc3)CC2)nc(=S)n(Cc2ccccc2)c1C | 4% | 21µM* | -10% | 1% | u | 0%
Cc1cc(Cl)ccc1Nc1nc(NCc2ccco2)nc2nccnc12 | 0% | 23% | x | 1% | 13% | x
COc1ccccc1NC(=O)N(Cc1ccco1)Cc1cc2cc(C)cc(C)c2[nH]c1=O | u | 23µM* | u | -2%[11.4 µM] | u | 2%
Cc1ccccc1Oc1cc(-n2ncc(Cl)c(Cl)c2=O)ncn1 | 0.79µM* | u | -23% | 3% | u | -4%
O=C(/C=C/c1ccco1)Nc1cccc(C(=O)Nc2ccccc2C(=O)O)c1 | 11µM* | -14% | 1% | -8% | -6% | 13%
Cn1cnc([N+](=O)[O-])c1Sc1nc2ccccc2[nH]1 | 3.5µM* | u | 2% | 6%[57.1 µM] | -20% | 1%
CCOc1ccc(NS(=O)(=O)c2ccc3[nH]cc(C(=O)N4CCCCCC4)c(=O)c3c2)cc1 | 0% | u | x | 0% | 10% | 18%
COc1ccc(C2Nc3ccccc3C(=O)N2Cc2ccccc2OC)cc1COc1ccc(NC(C)=O)cc1 (centres undefined) | x | -26% | x | x | -5% | x
Cc1ccc2cc(CN(Cc3ccc4c(c3)OCO4)Cc3nnnn3Cc3ccco3)c(=O)[nH]c2c1 | -7% | u | 9% | 5% | -19% | 9%
CCOC(=O)CN(C(=O)CN1CCC(n2nnc3cc(C)ccc32)CC1)c1ccccc1 | 4% | 12% | -2% | 11%[0.457 µM] | 8% | 4%
SMILES | TrxR1 inh | Nrf2 block | Mito fusion act | TrxR1 substrate | A549 tox | IDH1 R132H inh
Cc1ccc(C(=O)CCC(=O)Nc2cccc(C)c2)cc1 | 9% | 9% | -5% | 0% | 4% | 2%
O=S(=O)(c1cccs1)N1CCN(CCOc2ccc(Cl)cc2)CC1 | 11% | 15µM* | 1% | 2% | -24% | 12%
CCN1C(=O)c2ccccc2S(=O)(=O)c2ccc(C(=O)NCc3ccccc3OC)cc21 | 30% | -9% | x | 4% | 0% | -4%
C/C(=N\NC(=O)C(C)Oc1ccc([N+](=O)[O-])cc1)c1ccccn1 (centres undefined) | -7% | 6.5µM* | -7% | -13% | u | 3%
CCCC/C(O)=C1\C(=O)CC(C)(C)CC1=Nc1ccccc1OC | 10% | u | 13% | -3% | -2% | 0%
O=C(Nc1nccs1)C1CCN(S(=O)(=O)c2c(Cl)cccc2Cl)CC1 | 4% | 16µM* | 19% | -4% | -12% | 5%
COc1cccc(/C=C2/CCC(CN(C)C)C2=O)c1 (centres undefined) | 1.1µM* | 1% | x | 9%[11.4 µM] | -4% | -13%
CC1CN(c2nc3c(c(=O)n(Cc4ccc(Cl)c(Cl)c4)c(=O)n3C)n2C)CC(C)O1 (centres undefined) | 19% | 23µM* | u | -2% | u | 7%
CCCc1cc(NC(=O)CCl)n(-c2ccccc2)n1 | 50µM* | 16% | 2% | -1% | 7% | 7%
O=C(CNC(=O)c1ccc([N+](=O)[O-])cc1)OC(C(=O)Nc1cc(C(F)(F)F)ccc1Cl)c1ccccc1 (centres undefined) | x | -13% | x | x | 3% | x
O=C(NC1CCCCC1)C(c1ccccc1)N1CCC2(CC1)OCCO2 (centres undefined) | 18% | -5% | -6% | 8% | -3% | 2%
CCc1ccc2c(-c3cccc(Cl)c3)nc(=O)n(CC)c2n1 | 3%[57.1 µM] | x | 12µM* | 16%[57.1 µM] | x | x
Cc1ccc(-n2ncc(C(=O)NC3CCCC3)c2C2CCN(C(=O)OC(C)(C)C)CC2)c(C)c1 | 12% | u | x | -5% | 4% | -20%
Cc1nc2nncn2c(NCc2ccc(F)cc2)c1C | 21% | 8.2µM* | x | 6% | 0% | 18%
Cc1cc(C)cc(NC(=O)CCN2C(=O)c3ccccc3Sc3ncccc32)c1 | 25µM* | 0% | x | -12% | -2% | -12%
O=C(Oc1ccc(=O)n(-c2ccccc2)n1)c1cccc(Cl)c1 | 3.5µM* | x | 2% | 13%[57.1 µM] | -5% | 0%
O=[N+]([O-])c1cccc(S(=O)(=O)Nc2ccc(Cc3ccncc3)cc2)c1 | 31% | 16µM* | 1% | 6% | 2% | 9%
